This passage reports INHIBITION results from ChEMBL document CHEMBL4513216, “Probing the Open Global Health Chemical Diversity Library for Multistage-Active Starting Points for Next-Generation Antimalarials” (ACS Infect Dis, 2020).

Out of some 69,000 compounds screened, about 8,600 (12%) showed an effect of 50% or more. Many of the other results were omitted from the sample, so strong results are more common in it than they were.

For the test, the system named is Plasmodium berghei. Briefly: Screen against P. berghei liver stage (PbLuc), transformed with Luciferase, at 10uM. Format: functional, HepG2. The settings on record: tested at 10 uM.
Regarding `Cc1ccc(NC2CCN(C(=O)CCc3ccccc3)CC2)nn1`, the INHIBITION is listed as -26.6%.
For `CN(C)[C@H]1CCN(c2nc(C(C)(C)C)nc3c2cnn3C)C1` the value was 9.35%.
The figure for `Cc1cccc(OC2CN(C(=O)C3CC(=O)N(C4CC4)C3)C2)c1` (configuration not stated) is 31.4%.
The figure for `CCCOc1cccc(CNC(=O)CN2CCN(C)CC2C)c1` (configuration not stated) is 36.9%; for `CN1CC=C(c2noc(CCC(=O)N3CCc4ccccc43)n2)CC1` it is 32.5%.
For the compound `Nc1ncccc1CN1CCOCC1CC(=O)NCc1ccccn1` (configuration not stated), the INHIBITION turned out to be 47.6%.
For `O=C(COc1ccc2c(c1)CCC2)N1CCCC1c1ccc[nH]1` (configuration not stated) the value was -38.6%; for `Cc1ccc2c(c1)Oc1ncccc1C(=O)N2`, 48.2%.
The figure for `CC1(C)CN(CC(O)C(C)(C)C)C(=O)CN(C(=O)c2ccccc2)C1` (configuration not stated) is 4.07%.
The figure for `CC(C)(C)CN1CCCC2(CCN(C(=O)c3ccc(O)nc3)C2)C1` (configuration not stated) is 43.1%; for `O=C(NCc1ccc2c(c1)CCCO2)C1CNCCO1` (configuration not stated) it is 12.9%; for `NC(=O)CN(Cc1ncc(-c2ccccc2)o1)C1CCCC1` it is -32%.
As for `Cc1ccc(-n2nnnc2SCN2CCCCC2=O)cc1C`, the INHIBITION is 63.8%.
The figure for `CC(C)Cc1noc(CN2CCN(CCO)CC2)n1` is 48.9%.
The figure for `C=c1ncsc1=C1NC(c2cccc(CN3CCOCC3)c2)=NO1` is 12.6%; for `Cc1nn(CCO)c(C)c1-c1cc(C(C)(C)C)nc(N)c1C#N` it is -0.71%.
For `CC(C)OCc1ccc(CNC(=O)NC2(CO)CCCC2)cc1` the value was 46.1%.
As for `Cc1nn(C)c(N(C)C)c1CNC1CCCCNC1=O` (configuration not stated), the INHIBITION is given as 5.42%.
The figure for `O=C(C1CCC1)N1CCC2(COCc3cnc(N4CCOCC4)nc32)C1` (configuration not stated) is -4.56%.
The figure for `CC(C)=CCN1CCN(Cc2cccc(C)n2)CC1CCO` (configuration not stated) is 67.4%; for `Cc1ccc(CNS(=O)(=O)C=c2[nH]c(=O)n3cccc3c2=O)cc1` it is 0%.
For `CN(C)CC1(O)CCCN(Cc2ccccc2OCC(=O)N(C)C)C1` (configuration not stated) the value was 47.6%.
For `Cc1cccc(N(C)S(=O)(=O)c2cc(C(=O)O)cs2)c1`, the INHIBITION amounted to 22.3%.
The figure for `CCc1nn(-c2cc(Oc3cc(C)ccc3C)nc(C)n2)c(N)c1C#N` is 64.9%; for `c1ccc(CN2CCc3nnc(CN4CCCCC4)n3CC2)nc1` it is -2.84%; for `CN(C)CCNC(=O)c1ccc(S(=O)(=O)N[C@@H]2CCNC2)cc1` it is 87.9%.
The figure for `CC(=O)NCC1CCN(CC2CCOc3ccccc3C2)CC1` (configuration not stated) is 37.8%; for `CN(C)[C@H]1CCCCN(C(=O)c2cccc(-c3cccc(F)c3)c2)C1` it is 60.4%; for `CSCCC(C)(O)CNC(=O)c1ccsc1` (configuration not stated) it is 8.61%.
For `CCOCCOc1ccc(S(=O)(=O)N2CCc3c(nc[nH]c3=O)C2)cc1` the value was 5.05%.
Turning to `Cn1ncc(C(=O)N2CCN(S(C)(=O)=O)CC2)c1Cl`, the INHIBITION amounted to -10.95%.
The figure for `Cc1cccn2cc(C[S+]([O-])Cc3noc(C(C)C)n3)nc12` (configuration not stated) is -9.51%; for `Clc1ccc(-c2nc(CN3CCCC3Cn3cncn3)co2)cc1` (configuration not stated) it is -24.2%.
For `COCCN1C[C@@H]2CN(c3cc(OC)ncn3)CCC[C@]2(C(=O)O)C1` the value was 57.1%.
For `Cc1cc(C2CCCCN2C(=O)CN2C(=O)OC(C)(C)C2=O)no1` (configuration not stated) the value was 47.2%; for `c1ccc(CN2Cc3[nH]nc(COc4cccnc4)c3C2)nc1`, 25.8%.
In the case of `Fc1cnc(N2CC[C@@H]3CN(Cc4ccncc4)CCO[C@@H]3C2)nc1`, the INHIBITION came to 8.85%.
In the case of `O=C(O)c1cncc(Cc2cccc(F)c2)c1`, the INHIBITION is recorded as -19.7%.
For `N[C@H]1CCCN(C(=O)c2cnc(COc3ccccc3)nc2O)C1` the value was -58%; for `Cc1nn(C)c(N(C)C)c1CNCC(O)COc1cccc(F)c1` (configuration not stated), 83.2%.
The figure for `CNC(=O)c1cccnc1N1CCC(OCc2ccccc2)CC1` is 6.11%; for `CCS(=O)(=O)CCNC1CCN(c2nc3ccc(Cl)cc3s2)CC1` it is 85.2%.
The figure for `N#Cc1ccc(NC2CCN(c3ncccn3)CC2)cc1Cl` is 28.7%; for `COc1c(C2CCCN2C(=O)c2ccc(C(N)=O)s2)c(C)nn1C` (configuration not stated) it is 2.93%; for `CCC1CN(C(=O)CN2CCN(c3nccc(OC)n3)CC2)CCO1` (configuration not stated) it is -28.4%.
For `CCOc1c(F)cccc1C(=O)N(C)CCn1cccn1`, the INHIBITION came out at -27.6%.
The figure for `COc1ccc(CCC(=O)N(C(C)C)C2CCOCC2)cc1` is -42.1%.
Consider `Cc1cccn2cc(CN3CCCC(c4noc(C5CC5)n4)C3)nc12` (configuration not stated), for which the INHIBITION came out at -48.6%.
With `O=C(C1CCCCN1Cc1nccn1CC(F)(F)F)N1CCCC1` (configuration not stated), the INHIBITION was found to be 58.9%.
The figure for `O=C(C1CC1)N1CCN(C(=O)C2CC(=O)N(c3ccccc3Br)C2)CC1` (configuration not stated) is -56.4%; for `COC(=O)CNC(=O)c1cn(Cc2ccccc2F)nn1` it is 82.9%.
Consider `CC(C)c1cc(C(=O)N2CCCN(Cc3ccccc3)CC2)n[nH]1`, for which the INHIBITION stood at 48.4%.
The figure for `CC(O)Cc1cn(CC2CCN(c3nccc4occc34)CC2)nn1` (configuration not stated) is 11.8%; for `Cc1nc(CN2CCO[C@H]3[C@H](OCC(=O)N(C)C)CC[C@@H]32)cs1` it is 10.6%.
For `Nc1cc(-c2cc(C(=O)O)ccc2Cl)c2cc[nH]c2n1` the value was 15.2%.
For `CCc1ncc(CN2C[C@@H]3CC[C@H]2CN(C(=O)C2CCC2)C3)cn1` the value was 62.6%; for `O=C(Cc1ccccc1)N1CCC2(CC1)CC(Nc1cnccn1)CO2` (configuration not stated), 31.5%; for `CC(CC(=O)Nc1ncn(CC(=O)NCc2ccccc2)n1)C1CC1` (configuration not stated), 38.8%.
With `Cn1cc(CN2CCC3(CCCN(C(=O)c4cscn4)C3)C2)cn1` (configuration not stated), the INHIBITION was found to be -68.5%.
The figure for `Cc1nc(C(C)(C)C)sc1C(=O)NCCn1ccnc1` is 30.9%; for `Cn1cc(C[C@H]2[C@@H](O)CCN2C(=O)c2ccc[nH]2)cn1` it is 4.27%; for `O=C(c1cccnc1)N1CCOC(c2ccc(-c3cncnc3)cn2)C1` (configuration not stated) it is 31.6%.
The figure for `O=C(CCn1cc(Cl)cn1)N1CCC2(CC1)[C@H](O)C[C@@H]2OCCO` is 75.7%; for `COCCN1CCN(Cc2cnc(C3(C)CCCCO3)nc2)CC1` (configuration not stated) it is 3.25%.
Turning to `COc1ccc(S(=O)(=O)NCC(N)c2ccccc2)c(C)c1` (configuration not stated), the INHIBITION was 24.8%.
Regarding `Cc1nc(-c2cccnc2)ncc1C(=O)N1CCCC(N(C)C)CC1` (configuration not stated), the INHIBITION is 21.6%.
For `c1cnc(Nc2cncc(C3CCCN(c4ncccn4)C3)n2)nc1` (configuration not stated) the value was -0.371%; for `CN1Cc2ccccc2CC2(CCN(CCO)CC2)C1=O`, -9.23%.
In the case of `CCC(=O)NCC(=O)NCC1(c2c(F)cccc2F)CCCC1`, the INHIBITION is -3.59%.
Regarding `COc1ccc(CN(Cc2c[nH]cn2)CC2CCCO2)c(OC)c1` (configuration not stated), the INHIBITION was found to be 25.6%.
The figure for `CCOC[C@]12COC[C@H]1CN(Cc1ccc3c(c1)OCO3)C2` is 38.5%; for `CC(=O)N1CCC2(CCCN(C(=O)c3ccc(Cl)c(C(F)(F)F)c3)C2)C1` (configuration not stated) it is 28.7%; for `Cc1noc(OCC(=O)N2CCCCC2C)n1` (configuration not stated) it is -26.4%.
With `CN(C)CCN1CCCC12CCCN(Cc1ccoc1)C2` (configuration not stated), the INHIBITION was found to be 21.6%.
The figure for `COCCN1CCC2(COCc3cnc(N(C)C)nc32)C1` (configuration not stated) is -6.23%; for `CC(C#N)(NC(=O)c1ccc(C#N)cc1)C1CC1` (configuration not stated) it is 2.45%; for `CNc1nccnc1C1CN(Cc2ccc3[nH]ccc3c2)CCO1` (configuration not stated) it is 21.1%.
For `Cc1cccc(CN2Cc3nccn3CC(CN3CCOCC3)C2)c1` (configuration not stated) the value was 43.9%.
For `Cc1cc(SC(C)(C)C)ccc1NC(C)C(=O)NC(N)=O` (configuration not stated) the value was 65.7%.
Turning to `CS(=O)(=O)N1CCN(c2cnnc(N3CCCC3)c2)CC1`, the INHIBITION was -11.4%.
The figure for `COCCN(Cc1ccccc1C)c1nc(C)nc2oc(C)nc12` is 74%; for `O=C(C1=CCCC1)N1C[C@@H]2COC[C@]2(COc2cccnc2)C1` it is 33%; for `O=C(CN1C(=O)CCC1=O)NCc1nn(C2CCCC2)c2c1CCCC2` it is 56.3%.
The figure for `Cn1c2ncccc2c(=O)n1CC(=O)Nc1ccc(F)c(F)c1` is 41.8%.
The figure for `COC(=O)c1ccc(N2CCN(C(=O)C3CC3)C(C)C2)cc1` (configuration not stated) is 31.6%.
As to `O=c1c2sccc2ncn1Cc1cc(C2CC2)[nH]n1`, the INHIBITION stood at 37.6%.
The figure for `Cc1ncsc1CN1CCOC(C)(C(N)=O)C1` (configuration not stated) is 15.5%.
The figure for `CCN(CC)Cc1ccc(C(=O)N2CCCCC2Cn2cccn2)o1` (configuration not stated) is 19.5%.
The figure for `CN(C)Cc1noc2c1CN(Cc1ccc[nH]1)CC2` is 73.2%.
As to `OCC1CCCN1c1cc(NCCc2ccsc2)ncn1` (configuration not stated), the INHIBITION is recorded as 66.3%.
The figure for `Cc1cccc(CN2CCc3ncnc(N4CCOCC4)c3CC2)n1` is -9.86%; for `Cn1c2c(ccc1=O)CC(Nc1ncc(F)cn1)CC2` (configuration not stated) it is -89%.
The figure for `O=C(C1CCOCC1)N1CCc2ncc(CN3CCCC3)n2CC1` is 29.9%.
For the compound `CC(=O)N1CCCN(C(=O)Nc2ccccc2N2CCOC2=O)CC1`, the INHIBITION is recorded as 1.37%.
The figure for `CCC(CO)NCc1ccc(-c2ccccc2F)o1` (configuration not stated) is 73.5%.
For `Cc1cccc(CN2C[C@@H]3CN(C(=O)c4cnccn4)C[C@@H]3C2=O)n1` the value was 43.2%; for `CCc1n[nH]c(C2CN(C(=O)c3ccc4c(c3)CCCC4)CCO2)n1` (configuration not stated), -43.6%; for `O=C(CCc1ccco1)N1CCc2[nH]nc(COc3ccccc3)c2C1`, 32.7%.
For `Cn1nc(COc2cccnc2)c2c1CCN(c1ncccn1)C2` the value was 53%.
With `O=C(CCc1cc(O)no1)N1CCCC(OCc2cccnc2)C1` (configuration not stated), the INHIBITION is reported as 23.6%.
Turning to `O=C(NC1CCN(c2ncccc2F)C1)c1cccc(-n2ccnn2)c1` (configuration not stated), the INHIBITION turned out to be -20.8%.
For `Cc1nc(CN2CC[C@H](OCC3CC3)[C@@H]2Cc2cccnc2)cs1` the value was -3.33%; for `O=C(NCc1ccccc1)N1CCc2ncnc(NC3CC3)c2CC1`, 40.3%.
The figure for `CCN(Cc1cccc(F)c1)Cn1nc(C)c2c(C)onc2c1=O` is 11.4%; for `CC(C)N(C)Cc1cnc2n1CCN(Cc1ccsc1)C2` it is 21.4%; for `O=C(NCC(F)(F)F)c1ccc(-n2cncn2)nn1` it is -17.8%.
For `COCC1CN(Cc2ccc(OC)cc2)Cc2nn(C)cc21` (configuration not stated) the value was 93.3%.
